Experimental findings from PubChem BioAssay (NCATS) are described below.

Experiment [1] concerns the target Lysosomal acid glucosylceramidase (Homo sapiens) (UniProt P04062). In words: Glucocerebrosidase-p2 (AID 348; in the data active means potency below about 10 µM; further: potency means the concentration at half of the fitted maximal effect). The conditions noted are these: purified GBA, blue fluorogenic substrate, 40 min. The gist of the method:
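Normal human glucocerebrosidase (0.2 nM) with blue fluorogenic substrate (80 uM final) in citrate/phosphate pH 5.9 with 10mM sodium taurocholate, 0.01% tween-20; 40 min RT, NaOH/glycine stop; fluorescence Ex 365/Em 440; AC50 from a titration from 0.6 nM upwards.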

Experiment [2] in a line: AP1 Signaling Pathway (AID 357; active means well fitted curve in either direction with a large enough effect, not every such curve was filed as active;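 further: ME-180 reporter cells stimulated with EGF at its EC50 level; on the % scale 0 is the no-effect control and ±100 the full control effect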). The conditions noted are these: ME-180 AP-1-bla reporter, EGF-induced, beta-lactamase ratio, 5 h; at 7.69 µM (top of the series) unless noted. In short, it runs like this:
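AP-1-bla ME-180 cells, Opti-MEM + 0.5% dialyzed FBS, plated overnight 37 °C. Cpd titration + EC50 EGF, 5 h 37 °C. CCF4 2.5 h RT; ex 405, em 460/530 ratio → %activity, AC50.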

Experiment [3] can be described thus: NFAT Signaling Pathway (AID 444; active means well fitted curve in either direction with a large enough effect, not every such curve was filed as active;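 further: carbachol stimulus at about its EC50 of 1 µM final; on the % scale 0 is the no-effect control and ±100 the full control effect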). The conditions noted are these: Jurkat NFAT-bla M1, carbachol, beta-lactamase ratio, 5 h; at 7.69 µM (top of the series) unless noted. In short, it runs like this:
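Jurkat cells with NFAT-driven β-lactamase reporter and co-expressed M1 receptor, stimulated with carbachol (final 1 uM, ~EC50), compound titration, 5 h at 37 °C. CCF4 loaded 1 h at RT; 460/530 nm ratio gave %activity and AC50.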

Experiment [4] in a line: Stat Signaling Pathway (AID 446; active means well fitted curve in either direction with a large enough effect, not every such curve was filed as active;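 further: ME-180 cervical cancer cells given 40 pM IL-6 alongside compound; SIE-controlled beta-lactamase reporter measured as 460/530 nm FRET emission ratio; on the % scale 0 is the no-effect control and ±100 the full control effect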). The conditions noted are these: ME-180 (cervical carcinoma) SIE beta-lactamase reporter, IL-6 stimulated, 5 h; at 7.69 µM (top of the series) unless noted. The gist of the method: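 Emission at 460 and 530 nm (excitation 405 nm) reports SIE-controlled beta-lactamase in ME-180 cells. Cells received compound with 40 pM IL-6 for 5 hrs at 37 C; data scaled between 300 pM IL-6 and 125 nM JAK-inhibitor controls.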

Experiment [5] addresses Glucocorticoid receptor (Homo sapiens) (UniProt P04150). The experiment can be described thus: GR-GFP Redistribution (AID 450;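 active means compounds whose dose series gives a full or clear partial fitted curve of increased nuclear translocation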; further: potency means the concentration at half of the fitted maximal effect). The conditions noted are these: U2OS GR-GFP nuclear translocation, laser cytometry, 2 h.
Experiment [6] shares this target. The experiment can be described thus: GR-EFC Redistribution (AID 451; calls by dose curve; further: potency means the concentration at half of the fitted maximal effect). The conditions noted are these: CHO-K1 GR-EFC translocation, beta-gal luminescence, 2 h. The gist of the method:
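CHO-K1 cells expressing nuclear EA and GR-ED fragments of b-gal; compounds titrated up to 46 uM final, 2 h at 37 C. GR nuclear translocation read as complemented b-gal luminescence after 1 h RT detection.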

Experiment [7] concerns the target Mitogen-activated protein kinase 10 (Mus musculus) (UniProt Q61831). The experiment can be described thus: JNK3 AlphaScreen Assay (AID 530; active means well fitted curve in either direction with a large enough effect, not every such curve was filed as active;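 further: kinase came from lysate of stimulated human HepG2 cells; signal reports phosphorylation of biotinylated GST-cJun 1-79 at Ser73 with 10 µM ATP; on the % scale 0 is the no-effect control and ±100 the full control effect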). The conditions noted are these: JNK3 lysate, c-Jun phosphorylation; series mostly up to 57.1 µM. In short, it runs like this:
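HepG2 lysate (IL-1b/TNFa pre-activated) + biotin-GST-cJun 1-79 + anti-pSer73 cJun; cpd titration, 15 min RT; ATP 10 uM start; Tris pH 7.6, MgCl2, DTT, vanadate; beads in EDTA buffer; AlphaScreen.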

Experiment [8] concerns the target 3',5'-cyclic-AMP phosphodiesterase 4B (Homo sapiens) (UniProt Q07343). The experiment can be described thus: qHTS Assay for Inhibitors of PDE-IV (AID 607; active means well fitted activation curve with a large enough effect in the main read-out, with a control signal flat, not every such curve was filed as active; further: % of control where 0% means no effect). The conditions noted are these: HEK293 ACTOne CNG channel cells, membrane potential fluorescence; series mostly up to 22.9 µM. The gist of the method: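 The readout is membrane depolarisation from a cAMP-sensing CNG channel, detected with a potential dye at ex 535/em 590. Cells were HEK293-derived (endogenous PDE-IV) at 1000 cells/well, titrated up to 22.9 uM final.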
Background: In qHTS, concentration-response curves come from the screen itself.

Experiment [9] deals with Cytochrome P450 3A4 (Homo sapiens) (UniProt P08684). In words: qHTS Assay for Inhibitors and Substrates of Cytochrome P450 3A4 (AID 884). Further: on the % scale 0 is the no-effect control and ±100 the full control effect; nearly all actives have a fitted effect of over 50% in size. The conditions noted are these: recombinant CYP3A4, Luciferin-PPXE luminescence; series mostly up to 57.1 µM. The gist of the method: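 Luminescent readout of luciferin produced by CYP3A4 (20 nM) dealkylation of Luciferin-PPXE, 25 uM (its KM). NADPH-driven reaction ran 60 min at RT after 10 min compound preincubation; data scaled to 57 uM ketoconazole as 100% inhibition.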

In experiment [10] the target is Cytochrome P450 2C19 (Homo sapiens) (UniProt P33261). The experiment can be described thus: qHTS Assay for Inhibitors and Substrates of Cytochrome P450 2C19 (AID 899). Further: on the % scale 0 is the no-effect control and ±100 the full control effect; nearly all actives have a fitted effect of over 60% in size. The conditions noted are these: recombinant CYP2C19, luciferin-H EGE luminescence; series mostly up to 57.1 µM. The gist of the method:
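Luminescent read-out of luciferin formed from Luciferin-H EGE (10uM, equal to KM). Enzyme 5nM in 50mM KPO4; compound added, 10 min at 37C, then NADPH regenerating system for 60 min at 37C. Full inhibition defined by 57uM ketoconazole.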

Experiment [11] can be described thus: qHTS Assay for Lipid Storage Modulators (AID 1519; calls by dose curve). The conditions noted are these: Drosophila S3 cells, BODIPY lipid droplet/cell ratio, laser cytometry, cells loaded with oleic acid; for activity change, negative = inhibition: at 57.5 µM (top of the series). The gist of the method: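 Cells seeded at 5,000 per well were treated with compounds over a concentration series and loaded with oleic acid (400 uM, as added). Lipid droplet fluorescence (488 nm excitation, 500-530 nm channel) was read by laser-scanning cytometry and normalized to 20 uM Triacsin C.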

The target of experiment [12] is Dual specificity protein kinase CLK4 (Homo sapiens) (UniProt Q9HAZ1). The experiment can be described thus: qHTS Assay for Inhibitors of CDC-like Kinase 4 (Kinase-Glo Assay) (AID 1770). Further: on the % scale 0 is the no-effect control and ±100 the full control effect; nearly all actives have a fitted effect of over 65% in size. The conditions noted are these: recombinant Clk4, Kinase-Glo ATP depletion luminescence; series mostly up to 66.7 µM. The gist of the method:
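Inhibition was judged from remaining ATP, measured by Ultra-Glo luciferase bioluminescence after Clk4 (25 nM) had acted on RS peptide at 1 uM ATP for 4.5 hours, room temperature.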

For experiment [13] the target is unchanged. In words: qHTS Assay for Inhibitors of CDC-like Kinase 4 (ADP-Glo Assay) (AID 1771). Further: on the % scale 0 is the no-effect control and ±100 the full control effect; nearly all actives have a fitted effect of over 70% in size. The conditions noted are these: recombinant CLK4, ADP-Glo luminescence; series mostly up to 80 µM. In short, it runs like this:
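25 nM Clk4, 100 uM RS peptide, 1 uM ATP (final); 2 mM MgCl2, 0.5 mM EGTA, 2.5 mM DTT, 0.01% Triton X-100; 1 hr RT. ADP-Glo readout: ATP depletion 45 min, conversion/luciferase 30 min, luminescence.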

The target is the same in experiment [14]. In words: qHTS Assay for Inhibitors of CDC-like Kinase 4 (ADP-FP Assay) (AID 1795).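 Further: recombinant human CLK4 phosphorylating RS repeat peptide at 1 µM ATP; on the % scale 0 is the no-effect control and ±100 the full control effect; nearly all actives have a fitted effect of over 60% in size.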 The conditions noted are these: Transcreener ADP fluorescence polarization; series mostly up to 50 µM. In short, it runs like this:
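Inhibition of ADP formation by 6.25 nM Clk4 is measured using 1 uM ATP and 100 uM RS repeat peptide over one hour. Produced ADP displaces a fluorescent tracer from antibody, lowering polarization.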

The target of experiment [15] is Ubiquitin carboxyl-terminal hydrolase 1 (Homo sapiens) (UniProt O94782). The experiment can be described thus: Inhibitors of USP1/UAF1: Pilot qHTS (AID 504865).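 Further: rhodamine fluorescence freed from ubiquitin-rhodamine substrate followed over time; top concentration of the series differs between compounds; on the % scale 0 is the no-effect control and ±100 the full control effect; nearly all actives have a fitted effect of over 35% in size.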 The conditions noted are these: purified USP1/UAF1, Ub-rhodamine cleavage fluorescence; series mostly up to 54.9 µM. The gist of the method:
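Kinetic fluorescence assay: 1nM USP1/UAF1, 15 min compound preincubation, then 150nM Ub-Rho; 480/540 nm.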

The target of experiment [16] is Cytochrome P450 1A2 (Homo sapiens) (UniProt P05177). The experiment can be described thus: p450-cyp1a2 (AID 410; calls by dose curve; further: potency means the concentration at half of the fitted maximal effect). The conditions noted are these: recombinant CYP1A2, luciferin-ME demethylation, luminescence; series mostly up to 57 µM. In short, it runs like this:
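20nM CYP1A2, 100uM Luciferin-ME (=Km), 100mM KPO4; cpd 10 min RT; +NADPH regen, 60 min RT; stop/detect 20 min; luminescence. Normalized to furafylline 57 uM = full inhibition.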

Where [17] appears, read: measured here: cell count channel max response.
Where [18] appears, read: measured here: lipid channel max response.

The structures appear in SMILES notation. Inconclusive results are not listed. Active and inactive are the calls of the source. Unless noted, the call rests on the fitted dose curve; in most records, active means well fitted curve in the direction sought with a large enough effect; inconclusive means small, poorly fitted or top-dose-only effect, or another doubt; inactive means no such curve, though single readings can be large; an effect the other way counts as inactive or inconclusive. Bounds are passed on as bounds.

Chain of Ubiquitin carboxyl-terminal hydrolase 1 (Homo sapiens) (O94782 whole entry, looked up): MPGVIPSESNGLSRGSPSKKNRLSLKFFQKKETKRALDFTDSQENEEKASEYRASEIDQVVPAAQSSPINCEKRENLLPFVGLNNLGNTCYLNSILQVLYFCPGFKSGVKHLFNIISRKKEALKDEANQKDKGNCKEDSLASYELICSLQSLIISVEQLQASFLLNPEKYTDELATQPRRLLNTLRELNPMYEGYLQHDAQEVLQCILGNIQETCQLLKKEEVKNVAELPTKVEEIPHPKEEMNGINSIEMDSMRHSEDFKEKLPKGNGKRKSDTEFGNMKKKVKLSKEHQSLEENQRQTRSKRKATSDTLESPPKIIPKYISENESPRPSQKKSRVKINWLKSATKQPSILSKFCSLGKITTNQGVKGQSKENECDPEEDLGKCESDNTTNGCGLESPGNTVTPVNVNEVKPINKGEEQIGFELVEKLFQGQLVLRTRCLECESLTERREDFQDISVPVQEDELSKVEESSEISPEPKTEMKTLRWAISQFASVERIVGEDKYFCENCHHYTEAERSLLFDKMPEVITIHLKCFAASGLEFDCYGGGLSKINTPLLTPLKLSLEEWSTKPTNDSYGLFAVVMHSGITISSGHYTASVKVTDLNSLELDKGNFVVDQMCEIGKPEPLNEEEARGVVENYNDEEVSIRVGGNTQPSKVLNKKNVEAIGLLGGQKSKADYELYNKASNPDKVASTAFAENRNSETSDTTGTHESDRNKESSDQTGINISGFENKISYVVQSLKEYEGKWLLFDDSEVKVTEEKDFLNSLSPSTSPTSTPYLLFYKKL
Chain of Dual specificity protein kinase CLK4 (Homo sapiens) (Q9HAZ1 whole entry, looked up): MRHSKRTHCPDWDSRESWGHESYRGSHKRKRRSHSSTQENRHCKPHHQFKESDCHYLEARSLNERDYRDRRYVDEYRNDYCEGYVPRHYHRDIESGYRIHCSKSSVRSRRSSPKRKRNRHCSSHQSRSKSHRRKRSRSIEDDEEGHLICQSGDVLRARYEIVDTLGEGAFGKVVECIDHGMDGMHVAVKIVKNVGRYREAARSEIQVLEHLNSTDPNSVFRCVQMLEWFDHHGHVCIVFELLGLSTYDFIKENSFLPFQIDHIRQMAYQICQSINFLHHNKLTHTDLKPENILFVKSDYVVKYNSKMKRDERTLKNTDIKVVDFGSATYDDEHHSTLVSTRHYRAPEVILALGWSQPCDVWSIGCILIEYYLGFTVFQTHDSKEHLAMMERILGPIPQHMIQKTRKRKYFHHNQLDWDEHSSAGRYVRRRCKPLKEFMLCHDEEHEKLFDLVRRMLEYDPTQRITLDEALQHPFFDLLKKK
Chain of Lysosomal acid glucosylceramidase (Homo sapiens) (P04062 whole entry, looked up): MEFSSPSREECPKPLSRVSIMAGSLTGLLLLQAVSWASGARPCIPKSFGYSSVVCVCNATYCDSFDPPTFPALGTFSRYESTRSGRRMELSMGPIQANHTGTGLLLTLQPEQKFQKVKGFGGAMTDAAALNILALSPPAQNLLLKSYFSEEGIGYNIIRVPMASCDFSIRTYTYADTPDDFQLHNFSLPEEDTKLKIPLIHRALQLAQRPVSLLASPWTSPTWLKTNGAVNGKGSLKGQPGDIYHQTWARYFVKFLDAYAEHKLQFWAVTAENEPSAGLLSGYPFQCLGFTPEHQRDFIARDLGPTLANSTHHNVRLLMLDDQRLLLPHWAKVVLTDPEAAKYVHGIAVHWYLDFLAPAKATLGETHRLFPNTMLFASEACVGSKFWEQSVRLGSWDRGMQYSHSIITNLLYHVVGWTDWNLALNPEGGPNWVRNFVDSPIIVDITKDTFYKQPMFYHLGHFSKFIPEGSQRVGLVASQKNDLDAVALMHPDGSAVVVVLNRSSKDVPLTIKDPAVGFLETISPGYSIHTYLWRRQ
Chain of Glucocorticoid receptor (Homo sapiens) (P04150 whole entry, looked up): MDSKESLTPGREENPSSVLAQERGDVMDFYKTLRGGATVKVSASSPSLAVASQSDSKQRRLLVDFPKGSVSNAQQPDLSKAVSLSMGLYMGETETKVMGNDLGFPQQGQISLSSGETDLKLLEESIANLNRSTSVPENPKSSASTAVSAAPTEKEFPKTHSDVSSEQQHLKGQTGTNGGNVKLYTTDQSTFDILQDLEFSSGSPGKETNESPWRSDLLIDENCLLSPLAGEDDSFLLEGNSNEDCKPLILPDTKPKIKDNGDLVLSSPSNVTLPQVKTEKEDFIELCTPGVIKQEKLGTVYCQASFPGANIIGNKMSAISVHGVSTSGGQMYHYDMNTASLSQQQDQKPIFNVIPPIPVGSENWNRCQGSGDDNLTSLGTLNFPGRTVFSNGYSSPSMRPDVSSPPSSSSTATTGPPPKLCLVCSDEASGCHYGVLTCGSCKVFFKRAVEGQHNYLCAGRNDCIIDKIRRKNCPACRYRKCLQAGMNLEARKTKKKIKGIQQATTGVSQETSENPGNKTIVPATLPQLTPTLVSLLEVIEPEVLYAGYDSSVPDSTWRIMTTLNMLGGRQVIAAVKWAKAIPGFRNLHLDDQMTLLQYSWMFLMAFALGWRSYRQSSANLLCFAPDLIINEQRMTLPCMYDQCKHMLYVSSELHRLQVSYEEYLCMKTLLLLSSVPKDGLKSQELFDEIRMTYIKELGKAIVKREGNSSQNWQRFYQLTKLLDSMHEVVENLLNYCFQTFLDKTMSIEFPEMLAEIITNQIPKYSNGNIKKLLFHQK
Chain of 3',5'-cyclic-AMP phosphodiesterase 4B (Homo sapiens) (Q07343 whole entry, looked up): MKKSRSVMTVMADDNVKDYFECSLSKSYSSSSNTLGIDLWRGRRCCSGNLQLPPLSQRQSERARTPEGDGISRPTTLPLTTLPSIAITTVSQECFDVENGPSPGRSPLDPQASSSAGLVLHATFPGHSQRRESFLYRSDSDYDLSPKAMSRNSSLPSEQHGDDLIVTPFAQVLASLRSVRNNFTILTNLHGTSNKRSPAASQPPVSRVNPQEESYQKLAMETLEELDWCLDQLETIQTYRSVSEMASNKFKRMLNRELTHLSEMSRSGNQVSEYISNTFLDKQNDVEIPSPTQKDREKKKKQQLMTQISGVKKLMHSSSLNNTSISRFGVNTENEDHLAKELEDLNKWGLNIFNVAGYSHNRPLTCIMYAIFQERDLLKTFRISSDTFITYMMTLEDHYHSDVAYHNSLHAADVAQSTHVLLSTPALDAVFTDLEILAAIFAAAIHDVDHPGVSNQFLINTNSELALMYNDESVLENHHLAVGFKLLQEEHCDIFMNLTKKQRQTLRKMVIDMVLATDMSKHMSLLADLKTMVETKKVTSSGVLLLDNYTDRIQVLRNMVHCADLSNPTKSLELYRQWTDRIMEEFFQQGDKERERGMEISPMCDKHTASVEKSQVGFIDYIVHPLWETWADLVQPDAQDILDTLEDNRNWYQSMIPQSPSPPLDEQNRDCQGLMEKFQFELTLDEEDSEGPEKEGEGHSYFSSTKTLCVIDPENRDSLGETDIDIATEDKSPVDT
Chain of Cytochrome P450 3A4 (Homo sapiens) (P08684 whole entry, looked up): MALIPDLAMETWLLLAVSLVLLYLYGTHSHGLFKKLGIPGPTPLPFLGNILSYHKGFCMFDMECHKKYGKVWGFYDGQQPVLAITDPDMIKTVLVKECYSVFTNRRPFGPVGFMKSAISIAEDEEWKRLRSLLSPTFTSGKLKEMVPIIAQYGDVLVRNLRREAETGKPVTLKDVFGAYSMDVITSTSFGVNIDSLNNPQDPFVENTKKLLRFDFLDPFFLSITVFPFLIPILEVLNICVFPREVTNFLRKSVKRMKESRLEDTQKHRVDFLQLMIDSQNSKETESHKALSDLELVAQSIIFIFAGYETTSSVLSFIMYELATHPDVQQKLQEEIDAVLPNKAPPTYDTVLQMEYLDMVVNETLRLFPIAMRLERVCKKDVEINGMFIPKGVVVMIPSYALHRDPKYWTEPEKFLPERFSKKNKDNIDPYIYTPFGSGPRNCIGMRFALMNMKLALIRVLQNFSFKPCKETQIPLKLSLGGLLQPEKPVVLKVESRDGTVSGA
Chain of Cytochrome P450 1A2 (Homo sapiens) (P05177 whole entry, looked up): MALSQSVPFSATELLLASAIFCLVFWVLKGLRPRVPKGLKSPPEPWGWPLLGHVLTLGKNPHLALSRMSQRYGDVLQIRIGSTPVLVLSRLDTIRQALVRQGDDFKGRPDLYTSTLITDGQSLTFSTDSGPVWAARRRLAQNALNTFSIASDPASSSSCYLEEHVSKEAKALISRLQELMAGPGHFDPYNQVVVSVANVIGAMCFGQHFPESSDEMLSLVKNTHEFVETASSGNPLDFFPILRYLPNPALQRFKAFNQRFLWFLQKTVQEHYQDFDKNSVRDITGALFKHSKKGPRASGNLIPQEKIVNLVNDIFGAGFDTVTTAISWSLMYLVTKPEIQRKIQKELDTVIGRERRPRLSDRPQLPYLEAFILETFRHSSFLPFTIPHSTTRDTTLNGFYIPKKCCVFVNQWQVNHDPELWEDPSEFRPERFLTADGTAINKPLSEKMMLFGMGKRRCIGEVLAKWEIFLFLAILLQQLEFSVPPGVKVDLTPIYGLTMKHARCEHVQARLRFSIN
Chain of Cytochrome P450 2C19 (Homo sapiens) (P33261 whole entry, looked up): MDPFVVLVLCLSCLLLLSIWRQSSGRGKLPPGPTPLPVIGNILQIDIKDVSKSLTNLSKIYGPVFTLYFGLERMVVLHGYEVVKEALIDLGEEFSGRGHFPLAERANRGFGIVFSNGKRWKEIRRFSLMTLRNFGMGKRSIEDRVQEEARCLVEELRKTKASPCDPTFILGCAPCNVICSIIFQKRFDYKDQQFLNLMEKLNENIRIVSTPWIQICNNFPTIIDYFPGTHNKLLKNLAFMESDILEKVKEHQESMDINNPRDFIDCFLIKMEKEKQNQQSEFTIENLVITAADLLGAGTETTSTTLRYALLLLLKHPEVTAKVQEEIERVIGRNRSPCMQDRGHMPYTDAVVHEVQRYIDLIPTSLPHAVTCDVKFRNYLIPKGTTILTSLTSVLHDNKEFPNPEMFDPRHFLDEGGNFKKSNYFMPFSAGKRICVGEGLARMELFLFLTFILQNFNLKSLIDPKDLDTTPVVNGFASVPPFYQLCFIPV

For the molecule `CN1CCN(c2ncc3nc(-c4cccc(C#N)c4)c(=O)n(C[C@H]4CCCO4)c3n2)CC1`, the Potency in [1] was > 11.4 µM (inactive); in experiment [5], > 9.22 µM (inactive); in experiment [6], > 46 µM (inactive). Moreover, the results for the activity change, negative = inhibition in experiment [2], in experiment [3] and in experiment [11] were 27.9% (inactive), -3.07% (inactive) and 2.76% (inactive), respectively. Besides, the activity, negative = inhibition in [4] was 11.4% (inactive). The Potency entry in experiment [7], in [8], in [9], in experiment [10], in [12] and in [13] was “inactive” in each case. The Potency result in experiment [14] and in experiment [15] was “inactive” throughout. Besides, the figures for the max response in experiment [11] (setting [17]) and in experiment [11] (setting [18]) were 11.1% and 12.1%, respectively.
On to `Cc1nc2cnc(N3CCN(C)CC3)nc2n(C2CC2)c1=O`, for which the figures for the Potency in experiment [1], in [5] and in experiment [6] were > 11.4 µM (inactive), > 9.22 µM (inactive) and > 46 µM (inactive), respectively. Further, the activity change, negative = inhibition in experiment [2] was -13.1% (inactive); in experiment [3], -3.47% (inactive); in experiment [11], 3.22% (inactive). In addition, the activity, negative = inhibition in experiment [4] is -9.11% (inactive). Moreover, the Potency entry in [7], in experiment [12], in experiment [13], in experiment [14] and in experiment [15] was “inactive” in each case. The values for the max response in experiment [11] (setting [17]) and in [11] (setting [18]) were 14.4% and 16.3%, respectively.
Consider `COCCn1c(=O)c(-c2ccccc2)nc2cnc(N3CCN(C)CC3)nc21`, for which the values for the Potency in experiment [1], in experiment [5] and in experiment [6] were > 11.4 µM (inactive), > 9.22 µM (inactive) and > 46 µM (inactive), respectively. The activity change, negative = inhibition in experiment [2] was -12.6% (inactive); in experiment [3], 7.66% (inactive); in [11], 3.96% (inactive). Further, the activity, negative = inhibition in [4] is -8.44% (inactive). Besides, the Potency result in experiment [7], in experiment [8], in experiment [12], in [13], in experiment [14] and in experiment [15] was “inactive” throughout. The figures for the max response in [11] (setting [17]) and in experiment [11] (setting [18]) were 11.4% and 16.1%, respectively.
As to `COc1ccc(Oc2ncc3nc(-c4ccc(Cl)cc4)c(=O)n(C4CC4)c3n2)cc1`, the Potency is > 11.4 µM (inactive) in experiment [1], > 9.22 µM (inactive) in experiment [5] and > 46 µM (inactive) in [6]. In addition, the activity change, negative = inhibition in experiment [2] was -19.7% (inactive); in experiment [3] it was 2.73% (inactive); in experiment [11], 4.67% (inactive). Also, the activity, negative = inhibition in [4] was -1.97% (inactive). The Potency entry in experiment [7], in experiment [12], in experiment [13], in experiment [14] and in experiment [15] was “inactive” in each case. Moreover, the max response in experiment [11] (setting [17]) is -1.25%; in experiment [11] (setting [18]), 5.63%.
For `COCCn1c(=O)c(-c2ccccc2)nc2cnc(Nc3cccc(OC)c3)nc21`, the Potency in [1] is > 11.4 µM (inactive); in experiment [16] it was 3.98 µM (active); in experiment [5], > 9.22 µM (inactive); in experiment [6] it was > 46 µM (inactive). The results for the activity change, negative = inhibition in experiment [3] and in experiment [11] were -5.93% (inactive) and 1.38% (inactive), respectively. In addition, the activity, negative = inhibition in [4] was -18.3% (inactive). The Potency result in experiment [7], in experiment [12], in [13], in experiment [14] and in [15] was “inactive” throughout. The values for the max response in experiment [11] (setting [17]) and in [11] (setting [18]) were -0.938% and 0.127%, respectively.
With `COCCn1c(=O)c(-c2ccc(Cl)cc2)nc2cnc(N3CCNCC3)nc21`, the Potency in experiment [1] was > 11.4 µM (inactive); in experiment [5], > 9.22 µM (inactive); in experiment [6], > 46 µM (inactive). The Potency entry in experiment [7], in [8], in experiment [12], in experiment [13], in [14] and in [15] was “inactive” in each case. Also, in experiment [11], the activity change, negative = inhibition was 5.4% (inactive). Also, the figures for the max response in experiment [11] (setting [17]) and in [11] (setting [18]) were 20.2% and 21.3%, respectively.
